# Source: PubChem BioAssay AID2380 (Sanford-Burnham Center for Chemical Genomics, 2010)
# About 960 (0.29%) of roughly 330,000 compounds were called active.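 How the source made its calls: active means compounds whose signal lies at least 3.5 SD above the mean of all wells on their plate; inactive means the rest.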 What follows is part of a selection rich in actives, with near analogues and random picks from the rest.
# Assay: inducers of MIN6 beta-cell proliferation, primary screen, ATP luminescence, uHTS (AID 2380);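 further: 0% = DMSO-treated cells in low-serum medium and 100% = 10% serum control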
# Conditions: MIN6 cells proliferation, ATPlite luminescence, 48 h; at 10 µM; stronger effect = higher value; 100% = growth in 10% serum; cells starved in 0.2% serum
row,Compound,proliferation
1,CC(C)OCCCNC(=S)N1CCC(C(=O)c2ccc3c(c2)OCCO3)CC1,-1.17% (inactive)
2,O=C(NCCCN1CCCCC1)C1CCCN(c2ncnc3c2nc2n3CCCCC2)C1 (stereo not given),-1.13% (inactive)
3,CC(N)C12CC3CC(CC(O)(C3)C1)C2 (stereo not given),-0.37% (inactive)
4,CC(C)C(=O)Nc1c2c(nn1-c1ccccc1)CSC2,0.9% (inactive)
5,COc1ccc2c(c1)C(=C(C#N)C#N)C(=O)N2CCc1ccccc1,-3.84% (inactive)
6,COc1ccc(S(=O)(=O)N2CCC(C(=O)NCc3ccco3)CC2)cc1C,-0.27% (inactive)
7,O=[N+]([O-])c1ccc2c(c1)C(O)n1nc(-c3ccccc3)nc1S2 (stereo not given),-0.32% (inactive)
8,CC(C)(C)N(CC#CCC(O)(c1ccccc1)C1CCCC1)CCO (stereo not given),2.2% (inactive)
9,CC(=O)Nc1ccc(/C(C)=N/NC(=O)CN(c2ccccc2Br)S(C)(=O)=O)cc1,0% (inactive)
10,COC(=O)COc1ccc(S(=O)(=O)N2CCOCC2)cc1,-2.03% (inactive)
11,CN(Cc1ccc2nsnc2c1)Cc1nc(Cc2cccc(F)c2)no1,-1.6% (inactive)
12,CCC(C(=O)NC1CCCC1)N(C(=O)Cn1nnc(-c2ccc(C)o2)n1)c1ccc(OC)c(OC)c1 (stereo not given),5.41% (inactive)
13,C/C(=N/Nc1ccc(Cl)cc1)c1cnnc(-c2ccccc2)n1,-3.11% (inactive)
14,CC(=O)c1ccc(S(=O)(=O)NCc2nnnn2-c2ccccc2)cc1,11.8% (active)
15,Cc1nn(C(C)C(=O)N2CCOCC2)c(=O)c2nn(-c3ccccc3)c(C)c12 (stereo not given),-0.46% (inactive)
16,CN(CC(=O)Nc1c(Cl)cccc1Cl)C(=O)CC1OC(=O)c2ccccc21 (stereo not given),-1.95% (inactive)
17,CC(=O)c1cnc(-c2ccccc2)s1,8.82% (active)
18,O=S(=O)(NCCc1ccc(F)cc1)c1cccc2cccnc12,3.17% (inactive)
19,c1ccc(C[C@H]2CNCCN2CCC23CC4CC(CC(C4)C2)C3)cc1,-8% (inactive)
20,COc1ccccc1C(=O)N1CCN=C1SCc1cccnc1,0.39% (inactive)
21,COC(=O)Cn1nc(-c2ccccc2)c2cc(Cl)ccc21,-1.48% (inactive)
22,Fc1ccc(CNCc2ccc(Br)cc2)cc1,5.1% (active)
23,Cc1ccc(S(=O)(=O)N2CCN(C)CC2)cc1C(=O)NC1CCCCC1,-0.96% (inactive)

row,Compound,proliferation
1,CC(C)(C)N(Cc1ccccc1)C(=O)c1ccncc1,-4.48% (inactive)
2,O=C(Nc1ccc(F)cc1)C1CCCN(S(=O)(=O)c2ccc(-n3cnnn3)cc2)C1 (stereo not given),0% (active)
3,Cc1cccc2c1-c1sc(C(=O)NCCCN3CCc4ccccc4C3)cc1CO2,-7.36% (inactive)
4,Cc1nn(CC(=O)Nc2ccc(N(C)C)cc2)c(C)c1[N+](=O)[O-],3.2% (inactive)
5,CCOC(=O)N1CCN(C(=O)c2ccc3c(=O)n(CCc4ccc(OC)c(OC)c4)c(=O)[nH]c3c2)CC1,2.68% (inactive)
6,Cc1ccc(NC(=O)COC(=O)CNC(=O)c2ccc(Cl)cc2Cl)cc1S(=O)(=O)N1CCOCC1,-0.42% (inactive)
7,CC(=O)CC[C@@H](C)O[C@@H]1OC(C)[C@H](O)CC1O (stereo not given in full),-5.25% (inactive)
8,COC(=O)c1cc(C(=O)NC(C)C2CC3CCC2C3)cc([N+](=O)[O-])c1 (stereo not given),0% (inactive)
9,COc1ccc(CCC(=O)c2ccc(OC)cc2)cc1,5.33% (active)
10,COc1ccc(-n2nnnc2SCc2nc(N)nc(N3CCOCC3)n2)cc1,-2.85% (inactive)
11,CN(CCc1cnn(C)c1)Cc1cn(C)nc1-c1ccccc1F,-0.61% (inactive)
12,CC1Cn2c(nnc2-c2cccs2)S1 (stereo not given),-1.85% (inactive)
13,O=S(=O)(NCCOc1cccc2cccnc12)c1ccc(F)cc1,5.56% (active)
14,COc1ccc(-n2nnnc2CNC(=O)c2ccc3ccccc3c2)cc1,-1.98% (inactive)
15,O=C(CN1CCN(c2ccc(Cl)cc2)CC1)NCc1cccs1,0.22% (inactive)
16,NC(=O)C1CCN(C2OC(=O)c3ccccc32)CC1 (stereo not given),-1.61% (inactive)
17,C[C@@H](Nc1nc(-c2ccccc2)nc2c1oc1ccccc12)C(=O)O,-1.21% (inactive)
18,COc1ccc(CCn2c(=N)c(C(=O)NCc3ccco3)cc3c(=O)n4cccc(C)c4nc32)cc1,10.3% (active)
19,O=C(NNC(=O)C(O)c1ccccc1)NC1CCCCC1 (stereo not given),-1.83% (inactive)
20,Cc1cc(C(=O)NNC(=S)Nc2ccccc2C)cs1,0% (inactive)
21,C=CCn1c(=O)c(C(=O)NCc2ccc3c(c2)OCO3)c(O)c2ccccc21,-5.37% (inactive)
22,COc1ccc(CN(C(=O)CSc2nnc(-c3ccc(OC)c(OC)c3)o2)c2ccc(F)cc2)cc1,-1.49% (inactive)
23,CSc1nsc(NC(=O)Nc2ccccc2)n1,-5.02% (inactive)

row,Compound,proliferation
1,CC1=NN(C(=O)CCCc2ccccc2)C(O)(C(F)(F)F)C1 (stereo not given),-1.71% (inactive)
2,O=C(c1ccc(F)cc1)c1cn(Cc2ccc(F)cc2)c2cc3c(cc2c1=O)OCCO3,-0.71% (inactive)
3,COc1ccc(C)cc1Nc1nc(C)nc2c1oc1ccccc12,-4.77% (inactive)
4,OC1CN=C2Sc3ccccc3N2C1 (stereo not given),5.2% (active)
5,CCOC(=O)Nc1sc(C(=O)N(C)C)c(C)c1C(=O)OCC,7.91% (active)
6,O=C(c1ccc2c(c1)N(Cc1ccc(F)cc1)C(=O)c1ccccc1S2(=O)=O)N1CCN(c2ccccn2)CC1,-0.68% (inactive)
7,COc1ccc(-c2nnn(Cc3nc(N)nc(N4CCCCC4)n3)n2)cc1,8.76% (active)
8,COc1cc(/C=C/CO)cc(OC)c1O[C@@H]1O[C@H](CO)[C@@H](O)[C@H](O)[C@H]1O,-0.51% (inactive)
9,CCCNC(=O)CCn1nc(-c2ccccc2)c2ccccc2c1=O,9.9% (active)
10,CCOC(=O)c1c(N=CN(C)C)c(C#N)c2n1CCCC2,5.05% (inactive)
11,COc1ccccc1OCc1ccc(C(=O)NC(C)c2ccccc2)o1 (stereo not given),0.18% (inactive)
12,C[n+]1cc(-c2ccccc2)oc1-c1ccccc1,-1.56% (inactive)
13,CCOc1ccc(C(=O)Nc2ccc(CN3CCOCC3)cc2)cc1Cl,-1.37% (inactive)
14,CC1(C)Cc2c(sc(NC(=O)C(=O)NCC3CCCO3)c2C(=O)O)CO1 (stereo not given),-1.4% (inactive)
15,Cc1cc(NC(=O)CSCC(=O)NC(C)c2ccccc2)no1 (stereo not given),-3.94% (inactive)
16,O=C1NC(c2ccc(-c3ccccc3[N+](=O)[O-])o2)C(C(=O)c2ccc(Cl)cc2)C(O)(C(F)(F)F)N1 (stereo not given),-2.76% (inactive)
17,CN1CCN(c2ccc(CNS(=O)(=O)c3cccc(F)c3)cc2)CC1,-0.97% (inactive)
18,CC1(C)O[C@@H]2[C@H](O1)[C@@H](CO)O[C@H]2n1c(N2CCCCC2)nc2c(N)ncnc21,1.62% (inactive)
19,CCC1(C)Cc2c(sc3nnn(CC(=O)Nc4ccc(Cl)cc4)c(=O)c23)CO1 (stereo not given),-4.3% (inactive)
20,Cc1cccc(CN2CCC(n3nccc3NC(=O)c3ccccc3C)CC2)n1,0.34% (inactive)
21,CC(C)Cc1oc(C(=O)O)cc1CN,-3.33% (inactive)
22,CCOC(=O)N1CCN(C(=O)c2ccc3nc4cc(Cl)ccc4c(=O)n3c2)CC1,-2.76% (inactive)
23,O=C(NC(=S)Nc1cccc2c(O)cccc12)c1cccc(Br)c1,-7.11% (inactive)

row,Compound,proliferation
1,CC/C(=N/Nc1ccccc1)c1cnnc(SC)n1,8.26% (active)
2,CC(NC(=O)c1ccco1)c1ccc2c(c1)OCO2 (stereo not given),-0.03% (inactive)
3,CCCCC(=O)NCc1ccc(F)cc1,0% (inactive)
4,CCCn1c(C)cc(/C=C(\C#N)C(=O)OCC(=O)Nc2cc(OC)c(OC)c(OC)c2)c1C,-0.86% (inactive)
5,Cc1ccc(C(=O)NC(=S)Nc2ccc(N3CCOCC3)cc2)cc1,-3.24% (inactive)
6,Cn1cc(CN2CCC(C(O)CCc3ccccc3)CC2)c(-c2ccccc2F)n1 (stereo not given),11.8% (active)
7,O=C(CC1CCCCC1)NCc1ccc(F)cc1,-3.62% (inactive)
8,CCn1c(SCC(=O)N/N=C/C=C/c2ccccc2[N+](=O)[O-])nnc1-c1ccccc1,-1.08% (inactive)
9,COc1cccc(CNC(=O)CCC2CCCN(C(=O)c3cc(C)[nH]n3)C2)c1 (stereo not given),0.78% (inactive)
10,O=C(O)c1cccc(S(=O)(=O)N2CC=C(c3ccccc3)CC2)c1,0.12% (inactive)
11,O=C(Nc1cccn(Cc2c(Cl)cccc2Cl)c1=O)c1ccc(Cl)cc1,0.88% (inactive)
12,Cc1cccc(NS(=O)(=O)c2cccc(C(=O)NNC(=O)c3ccccc3O)c2)c1,1.68% (inactive)
13,Cc1cc(Cl)ccc1NNC(=O)c1snnc1C,-4.18% (inactive)
14,COC(C(=O)NCc1ccccc1C)c1ccccc1 (stereo not given),-1.34% (inactive)
15,Cc1ccc2c(c1)N(S(=O)(=O)c1cc(-c3cc(C)no3)ccc1C)CCO2,-6.66% (inactive)
16,CCC(NC(=O)c1ccccc1NC(=O)c1ccccc1)C(=O)NNC(=O)CSc1nc2ccccc2o1 (stereo not given),-0.4% (inactive)
17,CCOc1ccc(NC(=O)Nc2cc(C)ccc2OC)cc1,-2.89% (inactive)
18,COC(=O)c1ccc(C(NC(=O)OCc2ccccc2)/C(C)=C/[C@@H](C)C(=O)NCc2ccc(OC)c(OC)c2)cc1 (stereo not given in full),-1.99% (inactive)
19,Cc1cc(NC(=O)CSc2nc3ccccc3n2CC(C)C)no1,7.98% (active)
20,NC(=O)c1nsc(C(=O)N(CCCN2CCOCC2)C(C(=O)NC2CCCCC2)c2ccc(Cl)cc2)c1N (stereo not given),0% (inactive)
21,Cc1cc(C)c(S(=O)(=O)NCC2CCC(C(=O)NCc3ccc4c(c3)OCO4)CC2)c(C)c1 (stereo not given),-1.16% (inactive)
